# Measured values reported in the supplement of paper PMC11417369.
# ± gives the standard deviation of the averaged measurements. Whole data set: some 25,000 sequences, median “ln(normalized median fluorescence intensity)” near 8.9, cut for the highest 2% near 10. The entries come from a sample that favours the highest values as a whole.
# Test system: PfAP2-LT AP2 domain (GST-tagged)
# Test: gcPBM binding intensity (ln(normalized median fluorescence intensity)); higher = stronger DNA binding
# Method in brief: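 For binding intensity, the highest Masliner-normalised natural-log median intensity across replicate spots of either probe orientation was taken. Protein bound to the array was stained with Alexa488 anti-GST antibody and scanned at 488 nm. The protein, GST-tagged P. falciparum DNA-binding domains from E. coli at about 25 μg on average, had been applied for 1 h to an Agilent 4 × 180k array of primer-extended double-stranded 36-bp intergenic genomic probes and negative controls.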
row,Sequence,gcPBM binding intensity (ln)
1,ATATATATATGTATGTATATATATATATATATGTTT [CACACA_negctrl_site248],9.08 ± 0.34
2,GGAAAAAATATATGCACACCCCCCAAAAAAAAAAAA [CACACA_site2222],10.5 ± 0.13
3,TTTTTATTTATTAATACACACACACCCACCCACAAA [CACACA_site7965],9.805 ± 0.064
4,TATTTACATATTTATATACACACTTTTGCGTGTCTG [CACACA_site1110],9.36 ± 0.67
5,AGTATAAAATTTGGTTGTACATTTTTAAAAAAATTA [XGTACX_site7519],8.29 ± 0.42
6,TTTTCTTCATAAATGCTGCACTGGTTTAAGCATGAT,8.6 ± 0.46
7,AATTAAAAAAAATACACACACACATACCCATATATA [CACACA_site5767],9.85 ± 0.28
8,ATCAACAAAACATACACACACATATATATATATATA [CACACA_site2989],10.32 ± 0.057
9,CAAACAAATTGTGAAACACACATATATATATATATA [CACACA_site2001],9.81 ± 0.057
10,TGGGAATAAAAACACACACACACACCGATATATATA [CACACA_site5875],10.1 ± 0.41
11,ACAAGAATACACCACGCACACACACTAGAGAAAAAA [CACACA_site9276],10.1 ± 0.54
12,ATAATATGAAAACACACACACACACTAGAAAAAAAA [CACACA_site5153],10.2 ± 0.27
13,TTTTTATCTTTGCTGTGTACATAAATAAAAATAACT [XGTACX_site7625],8.47 ± 0.42
14,AGTATATAAAATACTGTATCGATGGGGGAGGGCGCA [CACACA_negctrl_site1612],10 ± 0.44
15,GTATTATAGTATAATACACACCCAAATATTAAAAAG [CACACA_site7404],9.02 ± 0.41
16,TACATATATATATACACACATACATATATATACGCA [CACACA_site792],9.11 ± 0.28
17,TTTACATTTCAGTAGACACACAAAAAATAATACTAA [CACACA_site512],8.76 ± 0.43
18,TAAATACAGACATATACACACATATATATATATATA [CACACA_site4382],9.925 ± 0.0071
19,ACATAATAAAAAAAACGTACAAATAGGTTTTTCATA [XGTACX_site6645],8.85 ± 0.57
20,AGAGATATAAGAAAAGCACACACACCCAAAAAAAAA [CACACA_site8917],9.96 ± 0.29
21,TATATACATACATATACACACATATATATATATATA [CACACA_site401],9.72 ± 0.21
22,GGAATAACCAGACACACACACACATATAAATATGTA [CACACA_site7632],10.1 ± 0.41
23,AAAGTATTCTTTACACGTACATATATATAAATATAA [XGTACX_site7557],8.59 ± 0.33

row,Sequence,gcPBM binding intensity (ln)
1,ATACAAAAAGTAAAAAGTACTTAACTAAATATATAA [XGTACX_site2335],8.74 ± 0.56
2,TTTTTTTTTTTTTTTTTTTTTTTCTTTATTTTTTTT [CACACA_negctrl_site703],8.16 ± 0.43
3,ACAATAAACATATATACACACACAAAAAAAAAAACA [CACACA_site8033],9.64 ± 0.33
4,TATTTATTAAAACACACACACACACCGACAAAATAA [CACACA_site4293],9.97 ± 0.25
5,ATGTTGTACAGACACACACACAAAAAAAAAATAAAA [CACACA_site7184],9.46 ± 0.56
6,GGTAAGTACGACTTGACACACATACCCATATATATA [CACACA_site4837],9.2 ± 0.55
7,CGCCCACAGATATATACACACATATATAAATAAATA [CACACA_site6877],9.04 ± 0.33
8,TTAATTAAGAAACACACACACATATATATATATATT [CACACA_site2290],9.79 ± 0.12
9,AAAAAAAAAAAAAACACACACACACCCATACCCATA [CACACA_site5577],10.215 ± 0.0071
10,AAAAGATAATTATGCACACACACACCCAGACACAAC [CACACA_site5428],10.34 ± 0.021
11,TAAATTTTTATTTGTAGTACTATATATATATATATA [XGTACX_site1026],8.9 ± 0.12
12,TATATATATATGTGCACACCAATTGTATGTAATATA [CACACA_site3889],9.32 ± 0.2
13,TTCTGAACAAAATTATATATTTATTTTTATTTTCAT [CACACA_negctrl_site422],8.48 ± 0.5
14,CATAAATCAGCCATAACACACATACATATATACATA [CACACA_site8025],9.28 ± 0.42
15,AGGAATATAAAGTGCACACATAATTTGGGGGCAAAA [CACACA_site258],9.25 ± 0.44
16,GGAATATTAATAAGAGTGCATTTTGTATTCAATATG,8.66 ± 0.41
17,CCCCCCGTGTTATATACACACATAATCAAATAAAAT [CACACA_site4111],11.1 ± 0.44
18,TAGATACAGAAACACACACACACATACATATATACA [CACACA_site3437],9.97 ± 0.24
19,ATTAAATCCGCACGCACACACACATATTAATAAAAA [CACACA_site3992],9.71 ± 0.33
20,AAAAAAAAAAAAAACATACACACAAATATATACATA [CACACA_site4010],9.05 ± 0.45
21,CACACGCACGGACACACACACAAAAAAAAAAAGAAA [CACACA_site6378],9.34 ± 0.58
22,AATATATAGAAACACACACACAAAAAAAAAAAAAAA [CACACA_site1326],9.27 ± 0.47
